# SKKanGAS inh: S. pyogenes SKKanGAS growth inhibitors in kanamycin, primary screen, streptokinase expression inhibitor project, SKKanGAS strain, BacTiter-Glo luminescence. 6 h. inhibition, % at 7.5 µM. 1.3% of 300,000 active;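 active = mean replicate score, as percent of positive control median, at least 50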;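 note: strain carries kanamycin resistance gene driven by streptokinase promoter and grows in 40 µg/ml kanamycin; loss of luminescence reflects streptokinase promoter inhibition or plain growth inhibition; 0% = median of DMSO wells and 100% = positive control at its reference dose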
# Platelet DG rel: inhibitors of platelet dense granule secretion, primary screen, cell-based, MLPCN, human platelets; AID 1663, 2009; human platelet-rich plasma, SFLLRN dense granule ATP release, luminescence; 0.22% of 300,000 active; inhibition, %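 (compounds screened at 7.5 µM in platelet-rich plasma)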;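 active = mean replicate score, as percent of positive control, at or above 50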
# WT yeast gro inh: growth inhibition of WT strain, primary screen, mitochondrial fusion inhibitor project, WT and mutant strains, chemical genetic; mitochondrial fusion phenotypic screen; inhibition, % at 10 µM; 2.1% of 190,000 active; in the data active = inhibition above about 58%; tested in S. cerevisiae
# TPT1 inhibitor: Candida albicans TPT1 enzyme inhibitors, primary screen, biochemical, fluorescence polarization. tRNA 2'-phosphotransferase TPT1 (Candida albicans SC5314). recombinant caTPT1, FP RNA substrate dephosphorylation. inhibition, % at 5 µM. 0.81% of 300,000 active. AID 1962, 2009;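 active = inhibition above the mean of all tested compounds plus 3 SD, set per screening campaign, cut at about 24% in these data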;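 note: plate controls were DMSO alone for no effect and ferristatin control at 100 nM for full effect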
# Rtt109 Vps75: inhibitors of C. albicans Rtt109/Vps75 HAT, primary screen, biochemical, ThioGlo CoA-SH fluorescence, plate reader; purified Rtt109/Vps75, 4 h; 0.16% of 330,000 active; AID 540336, 2011; Histone acetyltransferase RTT109 (Candida albicans (strain SC5314 / ATCC MYA-2876)), …; inhibition, % at 34.9 µM;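 active = inhibition of at least 50% in every replicate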
# PHOSPHO1 block: PubChem AID 1565 | Phosphoethanolamine/phosphocholine phosphatase (Homo sapiens), Q8TCT1 | recombinant PHOSPHO1, absorbance phosphatase assay | inhibition, % at 13.3 µM | 1.1% of 290,000 active; in the data active = inhibition above about 60%
# Target sequence (Q8TCT1 whole entry, looked up): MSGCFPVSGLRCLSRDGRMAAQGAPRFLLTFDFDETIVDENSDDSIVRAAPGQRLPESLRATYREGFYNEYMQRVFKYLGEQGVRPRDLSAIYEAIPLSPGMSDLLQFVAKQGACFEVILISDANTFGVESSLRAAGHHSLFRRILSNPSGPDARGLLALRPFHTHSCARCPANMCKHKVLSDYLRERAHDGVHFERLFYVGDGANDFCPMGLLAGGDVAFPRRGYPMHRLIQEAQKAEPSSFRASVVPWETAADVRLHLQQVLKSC
# Starred values were filed as active, the others as inactive; . = no result shown. Shown are actives, neighbours in structure and some others; about 3.9% of the full set was active somewhere.
SMILES,SKKanGAS inh,Platelet DG rel,WT yeast gro inh,TPT1 inhibitor,Rtt109 Vps75,PHOSPHO1 block
CSCCC(NC(=O)COc1ccccc1)C(=O)N1CCN(C(C)=O)CC1 (stereo not drawn),-2,-3,.,0,-6,37
CC(C)NC(=S)NC(c1ccccc1)(c1ccccc1)c1ccccc1,81*,-2,.,3,-7,-13
O=C(Nc1ccc(-c2cccc(F)c2)cc1)C1CCCN(Cc2ccccn2)C1 (stereo not drawn),52*,-1,.,-1,4,21
O=C(CSc1nc(-c2ccc(F)cc2)nc2ccc(F)cc12)Nc1cccc(C(=O)O)c1,68*,3,7,0,11,-12
CCOc1ccc(/C=C2\SC(=S)N(C(C(=O)O)c3ccccc3)C2=O)cc1OC (stereo not drawn),17,7,.,11,24,24
CCC1CCCCN1C(=O)c1cc(-c2ccc(Cl)c(Cl)c2)on1 (stereo not drawn),-10,-1,74*,1,-5,2
C=C(C)Cn1c(C)cc(C)c(S(=O)(=O)c2ccc(C)cc2)c1=O,13,1,31,0,-2,22
O=C(CCCCCn1c(=S)[nH]c2cc3c(cc2c1=O)OCO3)N1CCN(C(=O)c2ccco2)CC1,2,-4,69*,-3,3,-56
COc1ccccc1-c1cc(C(=O)NC(C)c2ccccc2)no1 (stereo not drawn),-5,0,15,-1,-3,11
CCOC(=O)C1CCN(C(c2cc3ccc(C)c(C)c3[nH]c2=O)c2nnnn2C2CCCCC2)CC1 (stereo not drawn),0,14,0,12,-3,86*
CC(Oc1ccc2oc3ccccc3c2c1)C(=O)NC12CC3CC(CC(C3)C1)C2 (stereo not drawn),33,-6,67*,-2,0,1
Cc1ccc(Cl)cc1NC(=S)N(Cc1ccco1)C(C)c1cccs1 (stereo not drawn),6,5,44,1,-5,9
COCCNC(=S)Nc1ccccc1[N+](=O)[O-],10,4,8,2,-2,32
CN(C)S(=O)(=O)n1cc(/C=C(\NC(=O)c2ccccc2)C(=O)N2CCCC2)c2ccccc21,-2,-6,.,-4,74*,24
COc1ccccc1NS(=O)(=O)c1cc2c3c(c1)CCN3C(=O)CC2,2,3,.,-1,48,.
CN=c1scc(-c2ccccc2F)n1/N=C(\C)c1cccnc1,-4,-5,71*,1,3,-11
CC1CC(C)CN(C(=O)C2CCN(S(=O)(=O)c3ccc4c(c3)CC(C)N4C(=O)C3CC3)CC2)C1 (stereo not drawn),-5,9,.,-2,15,22
CSc1cccc(NC(=S)N(Cc2ccc(C)cc2)Cc2cccnc2)c1,6,8,67*,0,6,-5
COC(=O)c1sc2ccccc2c1NC(=O)c1ccc(S(=O)(=O)N2CC(C)CC(C)C2)cc1 (stereo not drawn),27,11,-1,-2,2,4
COC(=O)c1cccc(N2C(=O)C(Cl)=C(N3CCOCC3)C2=O)c1,-3,3,-2,-1,115*,30
COc1ccccc1NC(=S)NNC(=O)c1nn(C)cc1Cl,-6,1,-3,2,5,72*
CCC(=O)NC(c1ccc(Cl)cc1Cl)c1ccc2cccnc2c1O (stereo not drawn),64*,1,.,0,-7,14
COc1ccc(NC(=O)NCc2ccco2)cc1OC,-2,-1,-1,3,-1,28
CC(C)Sc1cc(N2CCCC2)nc(-c2ccc(F)cc2)n1,76*,13,26,-6,-8,-3
O=C1OCC(Cn2c3ccccc3c3ccccc32)O1 (stereo not drawn),-3,-1,-22,0,-3,78*
SMILES,SKKanGAS inh,Platelet DG rel,WT yeast gro inh,TPT1 inhibitor,Rtt109 Vps75,PHOSPHO1 block
Clc1ccc2nc(-c3ccccn3)c(Nc3ccc4c(c3)OCO4)n2c1,92*,0,73*,5,3,-2
Nc1ccc(Nc2ccncc2[N+](=O)[O-])cc1,2,-1,6,-1,50*,6
CC(C)Nc1nc(NC(C)C)nc(N(C)C(N)=O)n1,-1,3,3,1,-7,15
CCOC(=O)c1c(C)[nH]c(C(=O)NCC(c2ccco2)N2CCCCC2)c1C (stereo not drawn),.,.,.,.,-1,.
CN(C)c1ccc(C(=S)N2CCOCC2)cc1Br,20,-7,-4,0,5,101*
CC1CCN(S(=O)(=O)c2ccc(C(=O)N3CCN(c4ccccc4F)CC3)cc2)CC1,3,1,26,-3,3,60*
COc1cc(/C=C2\CCn3c2nc2cc(C(=O)O)ccc2c3=O)ccc1OC(F)F,35,-5,.,-1,-10,10
C=CCN(CC=C)c1ncnc2[nH]ncc12,.,.,.,.,6,.
COc1ccccc1NC(=O)COC(=O)/C=C/c1ccc(OC)c(OC)c1,.,.,.,.,5,.
COc1ccccc1CNC(=O)COC(=O)c1ccc2c(=O)n3c(nc2c1)CCCCC3,.,.,.,.,-2,.
COc1cccc(C2=CC(c3ccccc3)n3nnnc3N2)c1 (stereo not drawn),4,1,68*,1,-15,19
CCn1ccc(C(=O)NCCCN2CCCC2=O)n1,5,-29,.,-1,0,65*
O=C(NCCOc1ccc(F)cc1)C1CCC(=O)N(CCN2CCOCC2)C1 (stereo not drawn),-1,-7,.,2,-1,35
CCOC(=O)C[N+](C)(C)CCOC1CC2CCC1(C)C2(C)C (stereo not drawn),4,-3,2,2,0,37
Cc1nc(NC(=O)COC(=O)C2CC3CCCC(C2)C3=O)c(Cl)cc1Cl (stereo not drawn),.,.,.,.,-3,.
O=C(CCc1ccccc1)Nc1nncs1,1,59*,7,-3,-1,29
Cc1ccc(C(=O)Nc2nnc(-c3ccco3)o2)cc1,13,12,17,-1,3,-12
Cc1nn(CCC(=O)NNC(=S)Nc2ccc([N+](=O)[O-])cc2)c(C)c1[N+](=O)[O-],7,7,1,-4,7,-10
COc1ccc(OC)c(C2CC(=O)N3CN(c4ccc(C)c(Cl)c4)CSC3=C2C#N)c1 (stereo not drawn),3,-3,12,-3,91*,79*
O=C(COc1ccc(Cl)cc1Cl)Nc1ccc(-c2ccc(N3CCOCC3)nn2)cc1,51*,8,.,-2,-2,.
CC1CC(=O)c2c(cc3c(-c4c(O)cc(O)c5c(O)c6c(cc45)OC(C)CC6=O)c(O)cc(O)c3c2O)O1 (stereo not drawn),107*,5,25,-9,3,-64
Cc1ccc(-n2[nH]c(C)c(C=Nc3ccc(S(=O)(=O)Nc4nccs4)cc3)c2=O)cc1,9,-10,19,-3,.,4
